Assay outcomes as filed in PubChem BioAssay.
PTAP TSG101 blk – blocks PTAP/TSG101 interaction to inhibit HIV-1 budding; Potency, µM (titrated, usually from 115 µM), for the others: at the top dose activity change, negative = inhibition, usual class: inhibitors; Fluorescence polarization, FITC-PTAP peptide / Tsg101 binding; Q99816; AID 493005; 340,000 tested, under 10 active; active = well fitted inhibition curve with a large enough effect in the main read-out, with a control signal flat, not every such curve was filed as active; inconclusive = small, poorly fitted or top-dose-only effect, or effect the other way, or a change in a side signal; inactive = no such curve, though single readings can be large or run the other way; also: potency is read from the fitted curve at half-maximal effect; % of control where 0% means no effect
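Steps: Tsg101 binding domain dispensed (10 uM final), compounds pinned in DMSO, FITC-labeled PTAP-motif peptide added (50 nM final); after 20 min binding at room temperature, polarization measured.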
Tb PFK inh-1 – blocks T. brucei phosphofructokinase | T. brucei PFK, ADP-Glo luminescence | Potency, µM (highest dose often 57.5 µM), without a hit: top-dose activity, negative = inhibition, usual class: inhibitors | O15648 | 0.17% of 330,000 active;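 also: potency is read from the fitted curve at half-maximal effect; 0% = uninhibited 1x PFK enzyme wells and -100% = no-enzyme wells; nearly all actives have a fitted effect of over 60% in size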
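In TEA buffer at pH 8.0 with 5 mM MgCl2, enzyme (1.25 nM) converted F6P (0.5 mM) and ATP (0.1 mM) for 45 min at room temperature. ADP product was read by luciferase luminescence.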
KCNH2 3.1 inh – blocks the human KCNH2 3.1 channel isoform | activity change, % (tested at about 1.8 µM) | 0.95% of 340,000 active | U2OS KCNH2 3.1, thallium flux FluxOr; hits give low values;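 active = maximum activity change below -70%; inconclusive = maximum activity change from -70% to -50%; inactive = maximum activity change above -50%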;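 also: thallium influx rate constant from kinetic fluorescence after stimulation buffer; % is scaled to controls: 0 for no effect and ±100 for the full control effect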
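We transduce U2OS cells with the mutant 3.1 virus, culture them overnight, load FluxOr with Red40 quencher for 45 min, then add stimulation buffer and read kinetically for 2 min to derive a normalized rate constant.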
hERG WT inh – blocks the wildtype human KCNH2 potassium channel; U2OS, BacMam KCNH2, thallium flux FluxOr; hits give low values; activity change, % at 1.84 µM; 0.37% of 340,000 active; AID 720551;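 active = maximum activity change below -70%; inconclusive = maximum activity change between -70% and -50%; inactive = maximum activity change above -50%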; also: % is scaled to controls: 0 for no effect and ±100 for the full control effect
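U2OS cells transduced with wild-type KCNH2 virus are loaded with FluxOr dye for 45 min, and thallium flux is measured in kinetic reads before and after stimulation buffer. Rate constants are normalized to DMSO controls.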
Tb PFK KinaseGlo – Tb phosphofructokinase inhibition, orthogonal luminescence; Tb PFK enzyme, ATP depletion, Kinase-Glo Plus luminescence; shares compounds with Tb PFK inh-1; 47% of 1,100 active; Potency, µM (titrated, usually from 57.5 µM), for the others: at the highest dose inhibition; calls by dose curve; also: potency is read from the fitted curve at half-maximal effect; nearly all actives have a fitted effect of over 60% in size
Tb PFK inh-2 – T. brucei PFK enzyme inhibition, hit validation. shares compounds with Tb PFK inh-1. purified T. brucei PFK, ADP-Glo luminescence, 45 min. AID 504637. Potency, µM (doses to about 57.5 µM), without a hit: top-dose activity change, negative = inhibition, usual class: inhibitors. 41% of 1,100 active;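 also: potency is read from the fitted curve at half-maximal effect; plate controls were full PFK enzyme control for no effect and no enzyme control for full effect; nearly all actives have a fitted effect of over 60% in size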
* hit, by the source's call; ? = inconclusive; . = no result given. In the library only some 1.2% were active in any assay of this set; here they are far more common. Unless noted, calls follow the shape of the dose curve; as a rule, active = well fitted inhibition curve with a large enough effect; inconclusive = small, poorly fitted or top-dose-only effect, or effect the other way; inactive = flat fitted curve, though single readings scatter.

SMILES	PTAP TSG101 blk	Tb PFK inh-1	KCNH2 3.1 inh	hERG WT inh	Tb PFK KinaseGlo	Tb PFK inh-2
O=C(O)c1sccc1Oc1ccc(F)cc1[N+](=O)[O-]	-1%	-1%	4	-1	.	.
CCn1c(O)c(/C=N/NC(=O)c2ccncc2)c(=O)n(CC)c1=S	?	0%	-1	-5	.	.
COc1ccccc1N=Cc1c(O)n(C)c(=O)n(C)c1=O	-6%	1%	-1	-4	.	.
O=C(Cc1ccc(Br)cc1)Nc1cccc(S(=O)(=O)N2CCOCC2)c1	-3%	?	17	3	?	?
O=c1c2ccccc2sn1-c1cc(S(=O)(=O)N2CCOCC2)ccc1N1CCOCC1	-11%	13µM*	-13	-1	?	21µM*
CC1Cc2cc(/C(O)=C3/C(=O)C(=O)N(CCCn4ccnc4)C3c3cccc([N+](=O)[O-])c3)ccc2O1 (configuration not stated)	-4%	11µM*	-1	0	6.7µM*	21µM*
C[C@H]1CC[C@@H]2[C@@H](C)[C@H]3[C@H](C[C@H]4[C@@H]5CC=C6C[C@@H](O[C@@H]7O[C@H](CO)[C@H](O)[C@H](O[C@@H]8O[C@H](CO)[C@@H](O)[C@H](O)[C@H]8O)[C@H]7O[C@@H]7O[C@@H](C)[C@H](O)[C@@H](O)[C@H]7O)CC[C@]6(C)[C@H]5CC[C@]34C)N2C1	?	0%	-6	-3	.	.
S=C(NCc1ccco1)N1CCN(c2cccc(Cl)c2)CC1	-1%	?	-1	-1	24µM*	?
Nc1ccc(O)c2c1C(=O)c1ccccc1C2=O	-15%	?	-2	1	11%	-24%
COc1ccccc1OCCNC(=O)Cc1ccc(Cl)c(Cl)c1	0%	?	17	14	?	?
Cc1ccc(NC(=O)CSc2ncc3ccccn23)cc1C	-2%	9.5µM*	10	2	?	-18%
O=C(Cn1cnc([N+](=O)[O-])c1)Nc1ccc(F)c(Cl)c1	-3%	24µM*	0	-3	7.6µM*	11µM*
O=C(CSc1ccccn1)N1CCN(c2cccc(Cl)c2)CC1	-1%	?	-11	-4	?	?
Clc1ccc(Cn2cc(Br)cn2)cc1Cl	-5%	24µM*	8	10	6µM*	12µM*
O=[N+]([O-])c1ccc(Cl)c([N+](=O)[O-])c1	-2%	-19%	-4	-10	.	.
NC(=S)NNc1ccc(Cl)c(Cl)c1	-1%	19µM*	-4	9	4.8µM*	12µM*
CN1C(=O)C(c2ccc([N+](=O)[O-])cc2[N+](=O)[O-])C(=O)N(C)C1=O	3%	-14%	-13	1	.	.
COc1ccc(NS(=O)(=O)c2ccc(C)c(NC(=O)CN3C(=O)NC4(CCCC4)C3=O)c2)cc1	-6%	?	17	-3	-27%	?
Cc1ccc(S(=O)(=O)CCC(=O)c2cccc([N+](=O)[O-])c2)cc1	-8%	13µM*	-6	-6	21µM*	?
O=C(Nc1n[nH]c(=S)s1)c1ccco1	-1%	?	3	-6	5.4µM*	12µM*
CCOC(=O)c1c(C=O)c2ccccc2n1Cc1ccccc1	-2%	1%	-8	-8	.	.
Cc1cc(C)cc(NC(=S)Nc2ccc(Cl)c(Cl)c2)c1	-1%	9.5µM*	-7	4	24µM*	?
Clc1ccc(CN2C3=NCCN3c3ccccc32)cc1Cl	-1%	6.7µM*	-75*	36	3µM*	6µM*
O=C1C=C2C=C[C@@H]3CC2(O1)[C@H]1CCCCN31	1%	0%	-6	-5	.	.
COC(=O)c1cccc(NC(=S)Nc2ccc(Cl)c(Cl)c2)c1	-2%	12µM*	3	-6	27µM*	?
SMILES	PTAP TSG101 blk	Tb PFK inh-1	KCNH2 3.1 inh	hERG WT inh	Tb PFK KinaseGlo	Tb PFK inh-2
COc1ccc(OC)c(NP(=O)(Oc2ccc(Cl)cc2)Oc2ccc(Cl)cc2)c1	-1%	1%	7	-11	.	.
COCc1cc(/C=N\NC(=O)Cc2ccc(Cl)cc2)ccc1OC	0%	21µM*	-2	5	?	?
Cc1ccc(NC2c3ncccc3C(=O)N2c2ccccc2C)cc1C (configuration not stated)	-1%	?	-10	-5	19µM*	?
C[C@]12CC[C@H](O)CC1=CCC1C2CC[C@@]2(C)C1C[C@@H]1CC(=O)O[C@@H]12 (some centres not stated)	-7%	0%	1	1	.	.
CC(C)CC(=O)N[C@H](C(=O)N[C@H](C(=O)N[C@@H](CC(C)C)[C@@H](O)CC(=O)N[C@@H](C)C(=O)N[C@@H](CC(C)C)[C@@H](O)CC(=O)O)C(C)C)C(C)C	-3%	?	1	-4	.	.
O=C(O)c1ccccc1NS(=O)(=O)c1cccc(N=Nc2c(O)[nH]c(=S)[nH]c2=O)c1	-6%	?	-1	-3	.	.
CCCC(C)n1[nH]c(=O)c2c1NC(=O)CSC2c1ccccc1 (configuration not stated)	-7%	0%	-14	-1	.	.
N#Cc1ccc(NC(=O)CN2C(=O)NC3(CCCCCCC3)C2=O)cc1Cl	-6%	-6%	-12	-10	.	.
O=c1cc(/N=C/c2coc3c(ccc4ccccc43)c2=O)[nH]c(=S)[nH]1	-3%	?	-4	-18	-27%	?
COC(=O)C1=C(c2cccc(C#N)c2)C[C@@H]2CC[C@H]1N2C(=O)NC1CCCCC1	-1%	-6%	9	-5	.	.
COC(=O)Oc1nsnc1N1CCOCC1	3%	27µM*	-5	6	?	?
O=C(Cc1ccc(Br)cc1)N/N=C/c1ccc(-c2cccc(C(=O)O)c2)o1	-11%	11µM*	0	0	11µM*	12µM*
N/C(Cc1ccc(Cl)c(Cl)c1)=N\OC(=O)c1cccs1	-10%	?	-3	-8	11µM*	?
COc1ccc(NC(=O)c2cn(CCC#N)nc2-c2cccc(Br)c2)cc1	-4%	3%	-23	-10	.	.
O=C1NC(=O)N(CCc2ccc(F)cc2)C(=O)/C1=C\C=C\c1ccccc1	-2%	-1%	2	0	.	.
Clc1ccc(CNCCCSc2ncccn2)cc1Cl	2%	15µM*	-11	52	19µM*	19µM*
O=[N+]([O-])[N-][n+]1cnn(Cc2ccc(Cl)cc2)c1	-1%	-6%	-29	-3	.	.
COC(=O)C1=C(c2cccc(C#N)c2)C[C@@H]2CC[C@H]1N2C(=O)NCCOc1ccccc1Cl	-4%	-1%	9	5	.	.
CN1C(=O)NC(=O)/C(=C\C=C\c2ccccc2[N+](=O)[O-])C1=O	-5%	?	14	1	2%	?
N#Cc1c(F)cccc1NCc1cccnc1	-4%	?	-6	-18	?	-9%
Cn1c(O)c(C=Nc2ccccc2)c(=O)n(C)c1=O	-7%	1%	-2	8	.	.
CC(=O)OC1CCC2(C)C(=CC(=O)C3C2CCC2(C)C(OC(C)=O)CCC32)C1 (configuration not stated)	-3%	.	9	32	.	.
